# About 14,000 (4.5%) of roughly 310,000 compounds showed an effect of 50% or more. Effects have a minus sign here. The entries come from a sample that favours strong results as a whole.
# Biological target: human ether-à-go-go-related gene (hERG) potassium channel (human, UniProt Q12809)
# Assay: primary screen, population patch clamp on CHO cells stably expressing hERG; higher = less effect of the substance
# 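Further: peak tail current of the secondary pulse compared with the same well before compound.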
# Chain of human ether-à-go-go-related gene (hERG) potassium channel (Q12809 whole entry, looked up): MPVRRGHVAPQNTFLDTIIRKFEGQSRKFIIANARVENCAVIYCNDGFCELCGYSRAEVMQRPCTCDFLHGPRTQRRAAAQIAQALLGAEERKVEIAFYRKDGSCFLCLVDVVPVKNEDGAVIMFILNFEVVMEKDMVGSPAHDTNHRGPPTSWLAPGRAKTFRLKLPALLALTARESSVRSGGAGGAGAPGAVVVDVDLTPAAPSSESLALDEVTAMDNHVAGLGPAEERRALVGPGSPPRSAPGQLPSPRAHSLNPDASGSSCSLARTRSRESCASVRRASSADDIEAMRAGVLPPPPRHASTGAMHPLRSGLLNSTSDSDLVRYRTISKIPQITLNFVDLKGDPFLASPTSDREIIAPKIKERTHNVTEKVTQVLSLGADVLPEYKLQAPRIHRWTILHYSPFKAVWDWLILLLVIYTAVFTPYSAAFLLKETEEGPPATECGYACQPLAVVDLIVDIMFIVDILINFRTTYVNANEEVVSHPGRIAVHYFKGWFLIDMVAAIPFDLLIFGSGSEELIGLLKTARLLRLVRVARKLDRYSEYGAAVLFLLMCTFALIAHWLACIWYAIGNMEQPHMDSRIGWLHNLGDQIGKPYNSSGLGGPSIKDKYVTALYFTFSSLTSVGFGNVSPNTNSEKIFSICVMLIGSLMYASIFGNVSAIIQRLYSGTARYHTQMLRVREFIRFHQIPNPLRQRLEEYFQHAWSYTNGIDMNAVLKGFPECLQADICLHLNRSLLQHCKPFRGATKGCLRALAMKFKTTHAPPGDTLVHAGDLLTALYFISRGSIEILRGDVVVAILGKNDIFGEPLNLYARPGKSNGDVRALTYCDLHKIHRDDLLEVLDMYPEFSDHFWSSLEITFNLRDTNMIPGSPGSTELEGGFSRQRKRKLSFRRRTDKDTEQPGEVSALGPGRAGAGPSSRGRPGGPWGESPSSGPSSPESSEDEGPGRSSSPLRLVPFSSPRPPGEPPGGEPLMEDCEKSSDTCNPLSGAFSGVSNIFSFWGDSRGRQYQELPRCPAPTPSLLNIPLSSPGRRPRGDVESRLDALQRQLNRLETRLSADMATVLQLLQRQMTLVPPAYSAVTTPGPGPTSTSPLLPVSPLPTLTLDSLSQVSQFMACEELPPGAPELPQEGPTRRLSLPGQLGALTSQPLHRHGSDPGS
row,Structure (SMILES),"hERG current change (%, negative = inhibition) at 10uM [%]"
1,Cc1ccc(C(=O)N2CCN(c3ccccc3)CC2)cc1NC(=O)c1ccco1,-45.7
2,CCOC(=O)Cn1c(=O)n(Cc2ccco2)c(=O)c2ccc(C(=O)NCCc3ccccc3)cc21,-53.2
3,CCCSc1nc2c(c(=O)[nH]c(=O)n2C)n1C,2.58
4,Cc1cc(N2CCCC2)nc2ccc(NC(=S)NCCCOC(C)C)cc12,-83.4
5,CSc1cc(C)nc(N(C)C(C)=O)n1,27.1
6,O=c1cc(N2CCOCC2)c2ccccc2o1,-13.9
7,COC(=O)C1NN=C(C(=O)c2ccc(Br)cc2)C1c1cccc(Br)c1 (stereo not drawn),2.42
8,CCn1cc(C(=O)NCc2ccncc2)c(=O)c2cc(F)c(N3CCN(C(=O)c4ccco4)CC3)cc21,-66.4
9,O=c1c2c(-c3ccc([N+](=O)[O-])cc3)csc2nc2n1CCCCC2,-34.6
10,CC(C(=O)N1CCc2ccccc21)N1CCN(S(=O)(=O)c2cccs2)CC1 (stereo not drawn),-28.8
11,O=C(N/C(=C/c1cccc([N+](=O)[O-])c1)C(=O)N1CCCCC1)c1ccco1,-2.24
12,COc1cc2c(cc1OC)-c1c(OC)c(OC)cc3c1C(C2)N(C)CC3 (stereo not drawn),-5.23
13,COc1ccc(-c2nnc(SCCC(=O)O)n2C)cc1OC,-6.37
14,S=c1[nH]nc(Cc2cccs2)n1-c1ccccc1,16.2
15,COc1ccc(/C=N/n2cnc3c([nH]c4ccccc43)c2=O)cc1COc1ccccn1,-8.67
16,CCCn1ncc(CN2CCN(CCc3ccccc3)C(CCO)C2)c1C (stereo not drawn),-46.9
17,CCCCS(=O)(=O)Nc1ccc(C(=O)NCC2CCCO2)cc1 (stereo not drawn),-4.69
18,Cc1ccc(S(=O)(=O)N2CCN(C)CC2)c2nsnc12,24.1
19,C/C(=C\C(=O)c1ccccc1)NCc1ccc(F)cc1,-22.7
20,CC1(C)CC(=O)C(C=NCCN2CCN(C(=S)Nc3cccc(Cl)c3)CC2)=C(O)C1,-66.3
21,Br.O=S(=O)(c1ccc(-c2csc(Nc3ccc(Br)cc3)n2)cc1)N1CCCC1,10.2

row,Structure (SMILES),"hERG current change (%, negative = inhibition) at 10uM [%]"
1,CCn1c(CSc2nc3ccccc3s2)nnc1SCC(=O)c1ccc(O)cc1O,12.2
2,Cc1nn(-c2ccccc2)c2nc(=O)n(-c3ccccc3)cc12,-10.9
3,Cl.Clc1ccccc1CN1CCN(/N=C/c2ccncc2)CC1,-24.3
4,CCOCCN1CCN(c2c(CC)c(C)nc3cc(-c4cc(OC)cc(OC)c4)nn23)CC1,-72.4
5,CC(C)c1ccc(S(=O)(=O)N2CCN(C(=O)C3CCN(C(=O)c4ccc(F)cc4)CC3)CC2)cc1,-53.7
6,O=C(O)C(=O)O.OCCNCCCCOc1ccc(OCc2ccccc2)cc1,-32.1
7,Cc1cc(C(=O)Nc2ccccc2N2CCOCC2)c(C)o1,-18.1
8,Cc1ccc(S(=O)(=O)C(C#N)c2nc3ccccc3nc2OC(C)C)cc1 (stereo not drawn),-5.65
9,CC(C)C(NC(=O)c1ccccc1)C(=O)NC1CCCc2ccccc21 (stereo not drawn),15
10,CCOC(=O)c1c(NC(NC(=O)C(C)C)C(Cl)(Cl)Cl)sc2c1CCC2 (stereo not drawn),11
11,COc1ccccc1N1CCN(CC(O)COc2c(OC)cccc2OC)CC1.Cl (stereo not drawn),-48.4
12,Cc1ccc(-n2cc(CN(C)CCc3cn[nH]c3)c(-c3cccc(C)c3)n2)cc1,-68
13,CCC1(CC)C(=O)C2=C3C1[C@H](C(=O)OC)C=C(C(=O)OC)C[C@H]3[C@H]1C(=O)N(CC(=O)OC)C(=O)[C@H]1[C@H]2C (stereo partly drawn),5.84
14,CCO[C@@H]1OC(C(=O)Nc2ccccc2)=C[C@H](c2coc3ccccc3c2=O)[C@H]1CCCO,-50.9
15,CCCCC(=O)Nc1ccc(N2CCN(C(=O)c3ccco3)CC2)cc1,-18.1
16,COc1ccc2[nH]cc(C(O)CN3CCC(C(N)=O)CC3)c2c1 (stereo not drawn),12
17,O=C(NCCCN1CCCC1=O)c1cccc(S(=O)(=O)Nc2ccc(F)cc2)c1,-24.5
18,O=C1CS/C(=N/N=C/c2ccccc2)N1c1ccc(O)cc1,17.6
19,CC(C)(C)n1nnnc1C(c1cccc(C#N)c1)N1CCCCCC1 (stereo not drawn),-4.75
20,COc1cc(OC)cc(C(=O)NC2CCN(Cc3nnnn3Cc3ccc(F)cc3)CC2)c1,-3.98
21,CCOc1cc(/C=N/NC(=O)NN(C)c2ncc(C(F)(F)F)cc2Cl)ccc1O,-54.3
